Reference: PubChem BioAssay AID720579 (National Center for Advancing Translational Sciences (NCATS), 2013)
Screen size: about 310,000 compounds; about 1,900 (0.61%) were called active. Where a call stands in place of a potency, no number is given. About 8% were inconclusive and are not listed. Calls follow the shape of the full dose curve; tested in A549 cells. Only a selection was taken, and actives are over-represented in it overall.
Potency is read from the fitted curve at half-maximal effect.

Test: qHTS for Stage-Specific Inhibitors of Vaccinia Orthopoxvirus: mCherry Reporter Primary qHTS; also: nearly all actives have a fitted effect of over 35% in size
Conditions: Vaccinia virus mCherry reporter infection, fluorescence; series mostly up to 36.5 µM
In the case of `CC(=O)NCCNC(=O)c1cc(-c2cccc3ccccc23)nc2ccccc12`, the Potency is reported as “inactive”.
With `C=CCC[C@H](Cc1ccc(F)cc1)C(=O)OC[C@@H](Cc1c[nH]c2ccccc12)NC(=O)[C@H](CC=C)CC(=O)N[C@H](CO)Cc1ccccc1` the Potency was “inactive”.
In the case of `CC(C)N1CCc2c(sc(NC(=O)Cc3ccccc3)c2C#N)C1`, the Potency is reported as “inactive”.
In the case of `N#Cc1cccc(NC(=O)c2cc(C3CCCCN3C(=O)CCc3ccccc3)on2)c1` (configuration not stated), the Potency is reported as “inactive”.
With `CC(=O)c1ccc(Nc2nc(C(N)c3ccccc3Cl)cs2)cc1` (configuration not stated) the Potency was “inactive”.
In the case of `Cc1cccc(Nc2cc(C)nc(-n3nc(C)cc3C)n2)c1`, the activity change, negative = inhibition is reported as -3.8% [at 7.34 µM] (inactive).
For `CCCNC(=O)C1(C)CCN1C(=O)Cc1ccc(-c2ccccc2)cc1` (configuration not stated), the Potency was “inactive”.
In the case of `CCNc1nc(NCC)nc(N/N=C/c2ccc(O)c(OC)c2)n1`, the Potency is reported as “inactive”.
With `CCC(C)N1C(=O)S/C(=C/c2ccc(Sc3nc4ccccc4[nH]3)o2)C1=O` (configuration not stated) the Potency was 12.6 µM (active).
For `COc1ccc(CN(Cc2ccccc2)C(=O)c2ccc(O)cc2)cc1COc1ccc(NC(C)=O)cc1`, the Potency was “inactive”.
For `O=C(OCC#CCSc1nnc(-c2ccncc2)o1)c1sc2ccccc2c1Cl`, the Potency was “inactive”.
With `Cc1ccnc(NC(=O)C2CCN(S(=O)(=O)c3c(C)c(C)cc(C)c3C)CC2)c1` the Potency was 11.2 µM (active).
In the case of `Cc1cccc(CNC(=O)c2cnn(-c3nccc(-c4ccccc4F)n3)c2C2CC2)n1`, the Potency is reported as “inactive”.
For `COc1ccc(CN2CCOC2=O)cc1OC`, the Potency was “inactive”.
For `FC(F)(F)c1cccc(N/N=C/c2ccccc2)c1`, the Potency was “inactive”.
With `Cc1cc(N/N=C\c2ccc(Br)cc2)nc(-n2nc(C)cc2C)n1` the Potency was 2.24 µM (active).
In the case of `CCOc1ccc(-c2cc(C(=O)N/N=C/c3ccc(O)cc3)c3ccccc3n2)cc1`, the Potency is reported as 3.98 µM (active).
For `COc1cc(Cl)c(C)cc1Nc1nnc(-n2nc(C)cc2C)c2ccccc12`, the Potency was “inactive”.
With `O=C(c1cnn2c1NC(=C1CC1)C=C2C(F)F)N1CCc2ccccc2C1` the Potency was “inactive”.
With `CC1CCN(C2=NC(=O)/C(=C/c3ccc(O)cc3)S2)CC1` the Potency was “inactive”.
In the case of `CC1(C(=O)Nc2cccc3c2CCCC3)CCN1C(=O)CCc1ccc(Cl)cc1Cl` (configuration not stated), the Potency is reported as “inactive”.
In the case of `COc1cc(C)c(CN2CCN(C(=O)CCC(=O)c3ccc(C)s3)CC2)cc1OC`, the Potency is reported as “inactive”.
With `CCOc1ccc(/C=N/NC(N)=S)cc1` the Potency was 1 µM (active).
For `CN(Cc1ccccc1)c1ccc(/C=C/c2ccnc3ccccc23)cc1`, the Potency was “inactive”.
With `CN(C)c1cccc(NC(=O)c2ccc(-c3ccc(F)c(F)c3)c3ccoc23)c1` the Potency was “inactive”.
In the case of `COc1ccc(NC(=O)CN2C(=O)NC(C)(c3ccccc3)C2=O)cn1` (configuration not stated), the Potency is reported as “inactive”.
For `O=C(Oc1ccc(Br)cc1)c1cccnc1`, the Potency was “inactive”.
With `COc1ccc2c(c1)Cc1sc(NC(=O)c3ccccc3Br)nc1-2` the Potency was 11.2 µM (active).
For `Cc1cc(NC(=O)CSc2nc3c(cc2C#N)CCCCC3)no1`, the Potency was “inactive”.
For `O=C(OCc1ccccc1)N1CCC2CC1c1cc(N3CCN(S(=O)(=O)c4cc(Cl)cc(Cl)c4)CC3)ccc12` (configuration not stated), the Potency was “inactive”.
For `COc1cccc(CNCCc2c[nH]c3ccccc23)c1OCc1ccccc1F`, the Potency was 10 µM (active).
In the case of `CCN(C(=O)Nc1cccc2ccccc12)c1ccccc1`, the Potency is reported as “inactive”.
With `CCn1c(=O)c(=O)[nH]c2c(=O)oc3ccc(S(=O)(=O)Nc4ccc(OC)cc4)cc3c21` the Potency was “inactive”.
With `CCc1c(-c2ccc(F)cc2)ncn1Cc1cccc(-c2ccccc2)c1` the Potency was “inactive”.
For `CCC(c1nnnn1-c1ccc2c(c1)OCCO2)N1CCN(c2ccc(C(F)(F)F)cn2)CC1` (configuration not stated), the Potency was “inactive”.
With `C/C(=N\NC(=O)c1ccoc1C)c1ccccc1O` the Potency was 1.12 µM (active).
In the case of `C=C1C=C(C(F)F)n2ncc(C(=O)NCCc3ccccc3OC)c2N1`, the Potency is reported as “inactive”.
With `Cc1ccccc1S(=O)(=O)N1[C@@H](c2cccc(Cl)c2)C(C(=O)OC(C)(C)C)=CC[C@H]1c1ccc(Cl)cc1` the Potency was “inactive”.
With `CN(O)C(=S)c1ccccc1` the Potency was 14.1 µM (active).
In the case of `O=C(NCCOc1ccccc1)N1[C@H]2CC[C@@H]1C=C(c1ccc(F)cc1OCc1ccccc1)C2`, the Potency is reported as “inactive”.
For `CCOC(=O)C1=CCC(c2ccc(F)cc2)N(S(=O)(=O)c2ccc(C)cc2)C1` (configuration not stated), the Potency was “inactive”.
With `COc1ccc(C(=O)Oc2cc(/C=N/NS(=O)(=O)c3ccc(C)cc3)ccc2OC)cc1` the Potency was “inactive”.
In the case of `COc1ccc(NS(=O)(=O)c2ccc3oc(SCC(N)=O)nc3c2)cc1`, the Potency is reported as 3.55 µM (active).
In the case of `CCCN(CCC)S(=O)(=O)c1cc2c(cc1Br)CCN2C(=O)CC`, the Potency is reported as “inactive”.
With `C/C(=N\NC(=O)Cc1ccc(F)cc1)c1ccc(F)cc1` the Potency was “inactive”.
For `COC(=O)C1=CN(Cc2ccc(OC)c(OC)c2)C=C(C(=O)OC)C1c1cccs1`, the Potency was “inactive”.
In the case of `CC(C)NC(=O)c1ccc(Cl)cc1Cl`, the Potency is reported as “inactive”.
